Bioassay records as filed in PubChem.
This excerpt belongs to a sample that is enriched for hits.
TTR transcr act – TTR transcription activators in neuroblastoma reporter cells, primary screen, cell-based, luminescence, SH-SY5Y, TTR promoter Gaussia luciferase. 100% = recombinant luciferase protein wells. activation, % at 16.7 µM. 92,000 tested, 1.3% active;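 active = activation above the mean of all tested compounds plus 3 SD, cut at about 9.5% in these data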;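 also: cells exposed to compounds for one day before reading; 0% = median of all test compound wells on the plate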
TTR inh HuH7 – TTR promoter reporter inhibitors in hepatoma cells, counter-screen for TTR transcription activator project, cell-based, luminescence, HuH7 hepatoma | inhibition, % at 16.7 µM | shares compounds with TTR transcr act | 1,100 tested, 4% active | AID 1117279, 2014 | HuH7 TTR promoter-Gaussia luciferase reporter;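 active = average inhibition above the solvent-only control wells' mean plus 3 SD, cut at about 15% in these data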;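 also: 0% = cells with DMSO only and 100% = cells with inhibitor control FD; inhibitors lower well luminescence so higher value means more inhibition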
TTR act confirm – TTR transcription activators, retest, confirmation, cell-based, luminescence, SH-SY5Y, triplicate | SHSY5Y TTR promoter Gaussia luciferase; 100% = purified Lucia enzyme wells, no cells | activation, % at 16.7 µM | shares compounds with TTR transcr act | 1,100 tested, under 10 active | AID 1117280, 2014;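 active = mean activation above a set limit taken from the earlier primary screen, cut at about 11% in these data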;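 also: 0% = DMSO-treated cells and 100% = recombinant Lucia luciferase without cells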
An asterisk follows results filed as active.

SMILES	TTR transcr act	others
S=c1[nH]nc(COc2ccccc2)n1/N=C/c1cccc(Br)c1	-1
Cc1cc(C)nc(NS(=O)(=O)c2ccc(NC(=O)C3CC3)cc2)n1	24*	TTR inh HuH7=-21;TTR act confirm=0
CC(C)Oc1ccc(Oc2ccc(C#C[C@H](C)N3C(=O)c4ccccc4C3=O)cc2)cn1	2
C=CCN1C(=O)[C@H](CC(=O)NCc2cccc(C(F)(F)F)c2)[C@@]2(C(=O)OCC)CCCC=C12	0
Cc1cccc(C)c1OCC(=O)Nc1ccc(S(=O)(=O)Nc2ccccn2)cc1	17*	TTR inh HuH7=-4;TTR act confirm=0
Cc1cc(C)n2nc(C(=O)OCC(=O)Nc3ccc4c(c3)OC(F)(F)O4)nc2n1	-1
COc1ccc(CCNc2c3ccccc3nc3ccccc23)cc1OC	11*	TTR inh HuH7=-17;TTR act confirm=14*
C/C(=N\NC(=O)C(O)c1ccccc1)c1ccc(Cl)cc1 (stereo not given)	23*	TTR inh HuH7=-11;TTR act confirm=0
CCCCc1ccc2nc(NC(=O)c3ccc(Br)o3)sc2c1	-1
CC1CCc2c(sc3ncnc(N4CCOCC4)c23)C1 (stereo not given)	-1
COc1ccc(C2=CCC3CCCCN3C2)cc1OC (stereo not given)	-5
Cc1nc(SCC(=O)N2c3ccccc3Sc3ccccc32)n[nH]1	-1
COC(=O)[C@@]1(C)[C@H]2C(=O)N(Cc3ccccc3)C(=O)[C@H]2[C@H]2CN=C(SCc3ccccc3)N21	2
C1CCCN(CCCCN2CCCCCC2)CC1	10*	TTR inh HuH7=-10;TTR act confirm=0
CCOC(=O)N/N=C\c1sccc1C	-1
COc1ccc(C2(C)NC(=O)N(CC(=O)N(c3ccccc3)C3CCS(=O)(=O)C3)C2=O)cc1 (stereo not given)	-1
C=CCNC(=O)C(=O)Nc1cc2c3c(c1)CCC(=O)N3CCC2	0
CSc1nnnn1-c1ccc(C(=O)O)cc1	19*	TTR inh HuH7=-7;TTR act confirm=0
CCC(C#Cc1ccccc1)N(C)C(N)=NC(=O)/C=C/c1ccccc1 (stereo not given)	-2
O=C(NNC(=S)NCc1ccc(Cl)cc1)c1ccc2c(c1)OCO2	2
CCCC1CCC2(CC1)CCC2OC(=S)Nc1ccc(Br)cc1 (stereo not given)	0
O=C(Nc1ccc(N2C(=O)[C@@H]3[C@H](C2=O)[C@@H]2C=C[C@H]3C2)c(Cl)c1)c1ccccn1	-2
C[C@H](CO)N1C[C@H](C)[C@@H](CN(C)C(=O)NC2CCCC2)Oc2cc(Br)ccc2S1(=O)=O	18*	TTR inh HuH7=-10;TTR act confirm=2
O=S1(=O)c2c(cccc2N2CCC[C@H]2CO)O[C@@H]2CCN1C2	1
C/C(N)=C(/C#N)C(=O)COC(=O)c1cc(-c2ccc(Br)cc2)nc2ccccc12	5
SMILES	TTR transcr act	others
CCOc1ccc(NC(=O)CN(C)C(=O)c2ccncc2)cc1OCC	-1
CCOC(=O)[C@@]12CCCC=C1N(CCc1ccc(Cl)cc1)C(=O)[C@H]2CC(=O)N1CCC(c2ccccc2)CC1	0
O=S(=O)(c1ccc(Cl)nc1)N1CCN(Cc2ccc3c(c2)OCO3)CC1	-1
CCCSc1nnc(NC(=O)c2ccco2)s1	2
C#CCNC(=O)C[C@H]1C[C@@]2(C(=O)OC)C(=C[C@H](C(C)C)O[C@@H]2C2CC2)N(Cc2ccc3c(c2)OCO3)C1=O	3
Cc1ccc(S(=O)(=O)N2CCC(C(=O)NNC(=O)c3ccncc3)CC2)cc1	-1
Cc1cccc(C)c1NC(=O)CNC(=O)C(C)NC(C)c1ccccc1Br (stereo not given)	1
O=C(NC1CCC(O)CC1)c1ccc(NS(=O)(=O)c2cccc([N+](=O)[O-])c2)cc1 (stereo not given)	0
COc1cc(C(=O)N2C[C@H]3CC[C@H]2C3)ccc1OC1CCN(C(C)=O)CC1	0
Clc1ccccc1OCCCCN1CCCCC1	-1
O=C(NCCc1c[nH]c2ccccc12)OCc1cn(Cc2ccc(C(F)(F)F)cc2)nn1	-1
Cn1c(=O)c2c(nc(NCc3ccc4c(c3)OCO4)n2Cc2ccc(F)cc2)n(C)c1=O	-3
O=C(NCc1ccccc1)NC12CC3CC(CC(C3)C1)C2	5
CCOC(=O)N/N=C/c1ccccc1OCc1ccc(Cl)cc1	-2
O=C(NC(=S)Nc1ccc2ncccc2c1)c1ccccc1	-1
COC(=O)[C@]12C[C@H](CC(=O)NCCc3ccccc3OC)C(=O)N(Cc3ccc(Cl)cc3Cl)C1=C[C@H](C(C)C)O[C@@H]2C1CC1	3
COc1ccc(C2CC(c3ccccc3)=NN2C(=O)CCC(=O)O)cc1 (stereo not given)	1
CC(C)C(=O)Nc1cccc(-c2nc3ncccc3o2)c1	15*	TTR inh HuH7=9;TTR act confirm=-1
O=C(OCc1ccccc1)[C@H](Cc1ccccc1)NC(=O)[C@@H]1CC=C[C@@H]2CCN(C3CCCCC3)C(=O)[C@@H]21	0
